# From PubChem
# In the library only some 1.9% were active in any assay of this set; here they are far more common.
# LDHA block: qHTS assay for inhibitors of human lactate dehydrogenase; hit rate 0.15% among 480,000; AID 1347041, 2019; activity change, % (values are at about 110 or 230 µM); purified LDHA, NADH/diaphorase-resazurin fluorescence; hits give low values; in the data active means activity change below about -30%; inconclusive means mostly about -25% to -30%;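 further: plate controls were DMSO wells for no effect and wells without enzyme for full effect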
#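 LDH5 2 nM; NADH 0.06 mM, pyruvate 0.2 mM; 200 mM Tris pH 7.4, EDTA, Tween-20; 5 min RT. Detection: diaphorase 0.133 mg/mL + resazurin 37 µM, fluorescence ex540/em590 at 0 and 20 min; normalized to enzyme-free and DMSO wells.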
# aSyn yeast inh: qHTS of alpha-syn Inhibitors | Yeast expressing alpha-synuclein, growth rescue, BacTiter-Glo, 24 h | Potency, µM (highest dose often 46.1 µM), for inactives: top-dose growth rescue (activation), hits mostly activators | hit rate 0.14% among 370,000 | AID 652106, 2013; further: potency means the concentration at half of the fitted maximal effect; % of control where 0% means no effect; nearly all actives have a fitted effect of over 65% in size
#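 Screening used galactose-induced yeast with toxic alpha-synuclein levels, exposed to compound for 24 hr at 30 deg C. Cell growth, read with BacTiter-Glo luminescence, gave the measured signal.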
# TDP-43 yeast inh: qHTS of TDP-43 Inhibitors | hit rate 1.8% among 410,000 | Potency, µM (top dose mostly 46.1 µM), without a hit: at the top dose growth rescue (activation), most hits filed as activators | TDP-43 expressing yeast growth rescue, BacTiter-Glo, 24 h; further: potency means the concentration at half of the fitted maximal effect; % of control where 0% means no effect; nearly all actives have a fitted effect of over 50% in size
#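 Readout is BacTiter-Glo luminescence of cell growth, so inhibitors register as activators. TDP-43-expressing yeast at OD600=0.02 in galactose medium, after raffinose pregrowth to mid-log, were incubated with compound for 24 hr at 30 deg C.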
# Abeta rescue: qHTS for compounds that reverse cellular toxicity of Amyloid beta (A-beta) peptide in yeast: Primary Screen; yeast expressing A-beta42, growth rescue, OD600, 48 h; response scale: 0% DMSO, 100% iron-clioquinol control; Potency, µM (top dose mostly 46.1 µM), usual class: activators; hit rate 0.063% among 410,000; AID 1347071, 2019; further: potency means the concentration at half of the fitted maximal effect; nearly all actives have a fitted effect of over 55% in size
#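 Yeast A-beta toxicity model in growth medium with pinned compounds, 48 h at 30 C; growth read as absorbance at 600 nm. Normalized to FeCl3/clioquinol equimolar mix (positive) and DMSO (negative).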
# PTHR1 agonist: qHTS for PTHR1 Agonists: Primary Screen; hit rate 0.075% among 410,000; HEK293 GP2 PTHR1 cells, GloSensor cAMP luminescence, 1 h; Potency, µM (top dose mostly 115 µM), for the others: at the highest dose activation, usual class: activators; Parathyroid hormone/parathyroid hormone-related peptide receptor (Homo sapiens), Q03431; AID 743266, 2014; further: potency means the concentration at half of the fitted maximal effect; nearly all actives have a fitted effect of over 55% in size
# Target sequence (Q03431 whole entry, looked up): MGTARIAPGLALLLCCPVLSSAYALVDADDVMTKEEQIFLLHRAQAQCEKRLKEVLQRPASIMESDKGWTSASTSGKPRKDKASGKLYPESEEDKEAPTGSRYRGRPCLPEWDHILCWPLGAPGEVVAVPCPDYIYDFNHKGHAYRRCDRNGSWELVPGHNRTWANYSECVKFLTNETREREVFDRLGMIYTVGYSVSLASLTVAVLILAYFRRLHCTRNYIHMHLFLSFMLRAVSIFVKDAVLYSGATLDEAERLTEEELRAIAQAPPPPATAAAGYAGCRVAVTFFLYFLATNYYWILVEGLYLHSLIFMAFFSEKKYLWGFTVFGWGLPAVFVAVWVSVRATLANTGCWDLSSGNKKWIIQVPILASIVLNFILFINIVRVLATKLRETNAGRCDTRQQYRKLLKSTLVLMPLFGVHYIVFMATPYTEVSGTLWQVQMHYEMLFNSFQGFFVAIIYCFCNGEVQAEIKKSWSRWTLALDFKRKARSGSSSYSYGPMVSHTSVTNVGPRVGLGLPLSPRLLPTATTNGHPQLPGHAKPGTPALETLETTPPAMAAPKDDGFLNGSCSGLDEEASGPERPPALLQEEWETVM
#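 HEK-293-derived GP2 cells expressing PTHR1 and a GloSensor cAMP reporter, 3,000/well, plated overnight, given luciferin plus IBMX (each 0.5 mM as added) for 1 h at 37 °C, then compound for 1 h at 37 °C. Luminescence was read after 15 min at room temperature.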
# FUS yeast rescue: qHTS for Suppressors of FUS Proteinopathy: Primary screen using FUS-linked yeast assay; S. cerevisiae FUS-expressing, growth rescue, OD600, 24 h; Potency, µM (titrated, usually from 76.6 µM), most hits filed as activators; hit rate 0.24% among 390,000; AID 1347120, 2019;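 further: potency means the concentration at half of the fitted maximal effect; plate controls were DMSO vehicle for no effect and reference control for full effect; nearly all actives have a fitted effect of over 55% in size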
#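 Absorbance at 600 nm, taken 24hr after compound addition, measured rescue of FUS-yeast growth at 30C. Induction used 2% galactose with seeding at OD 0.005. Controls: CP55940 from 92uM final, DMSO only.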
# * hit, by the source's call; i = inactive; ? = inconclusive; · = no result shown; ! = a repeat was not active; [ ] = another dose, or the depositor's remark. Unless noted, the call rests on the fitted dose curve; in most records, active means well fitted curve in the direction sought with a large enough effect; inconclusive means small, poorly fitted or top-dose-only effect, or another doubt; inactive means no such curve, though single readings can be large; an effect the other way counts as inactive or inconclusive.
SMILES,LDHA block,aSyn yeast inh,TDP-43 yeast inh,Abeta rescue,PTHR1 agonist,FUS yeast rescue
CN(C)CCNc1oc(-c2cccc(Cl)c2)nc1C#N,-33*!,0%,3%,?,-16%[57.5 µM],i
COc1ccc(NC(=O)CN(C)C(=O)CSc2ccc3c(c2)OCCO3)cc1,0,0%,-4%,i,i,i
CC(C)[C@@H]1CC[C@@H](C)c2c(-c3ccccc3)n[nH]c21,2,?,11µM*,i,i,i
CC12CCC(C(=O)N(CSC(=S)N/N=C\c3ccccc3O)C1=O)C2(C)C (stereo not given),0,?,25µM*,?,-12%,i
O=C(O)c1ccc(N/N=C/c2cccc(C(F)(F)F)c2)cc1,-17,-45%,13µM*,i,-18%,i
O=C1c2ccccc2NC(c2csc(-c3cccc(Br)c3)n2)N1C1CC1 (stereo not given),13,·,·,·,·,·
CC(C)CNC(=O)NC(=O)CSc1nnc(COc2ccccc2Cl)o1,-8,·,·,·,·,·
COc1ccc(-c2c(NC(=O)c3ccc([N+](=O)[O-])cc3)oc3ccc(Cl)cc3c2=O)cc1OC,0,·,·,·,·,·
COC1CCC2(C)C(=CCC3C4CC(O)CC4(C)CCC32)C1 (stereo not given),1,16%,14µM*,i,-58%,·
CC(=O)Nc1ccc(NC(=O)C2Cc3c(-c4ccco4)ccnc3O2)cc1 (stereo not given),-12,-3%,17%,i,-11%,i
Cc1ccc(-c2csc3ncnc(N4CCN(S(=O)(=O)c5cccs5)CC4)c23)cc1,-7,15%,4.5µM*,i,-7%,·
O=C(Oc1ccc(=O)n(-c2ccccc2)n1)c1ccc(F)cc1,0,2%,22µM*,i,?,i
CCS(=O)(=O)CCSc1nc2ccccc2o1,-10,-13%,-20%,i,-6%[57.5 µM],i
COC(C/C=C/C(=O)[C@H](C)OCc1ccccc1)OC,-5,-1%,?,i,-35%,i
Cc1c(C(=O)NCc2ccc(Cl)cc2)sc2nc3n(c(=O)c12)CCCC3,-3,·,?,i,i,i
Cc1ccc(CCNc2ncnc3onc(-c4ccc(Cl)cc4)c23)cc1,6,·,21%,i,-22%,i
COc1ccc(C(C)NC(=S)NCc2ccc(F)cc2)cc1OC (stereo not given),-4,-7%,2%,i,-11%,i
COc1cccc(C(=O)Nc2cccc(NC(=O)c3ccc(Cl)cc3Cl)c2)c1,-3,·,11µM*,i,-14%,i
CCC(=O)NCc1ccc(-c2nc3ccccc3s2)cc1,-31*,·,·,·,·,·
Nc1[nH]ncc1N=Nc1ccc(Cl)cc1,-2,15%,18µM*,i,-45%,i
Cc1ccc(C)c(N2CCN(C(=O)CC3Sc4ccccc4NC3=O)CC2)c1 (stereo not given),1,?,22µM*,i,-30%[57.5 µM],?
Cc1cc(C)cc(NC(=O)CSc2ccc(S(=O)(=O)N3CCOCC3)cn2)c1,-5,·,·,·,·,·
Cc1ccccc1Nc1nc2ccccc2s1,1,-1%,20µM*,i,i,·
COc1cc(Cl)ccc1OCc1cc(C(=O)NCc2cc(C(C)C)no2)no1,1,12%,11µM*,i,-2%,·
COc1ccc(Cn2c(=S)[nH]c3ccccc32)cc1,-2,-16%,16%,11µM*,-18%,i
SMILES,LDHA block,aSyn yeast inh,TDP-43 yeast inh,Abeta rescue,PTHR1 agonist,FUS yeast rescue
CCC(=O)N1CCN(c2cc(C)ccc2C)CC1,-7,-2%,-4%,i,-49%[57.5 µM],i
O=C(O)CNC(=O)C1CCOCC1,9,·,·,·,·,·
Cc1ccc(-c2cc(C(=O)NC3=NCCS3)c3ccccc3n2)cc1,-3,·,·,·,·,·
CN(C)CCCNc1nc(-c2ccco2)c2c(c1C#N)CCCC2,13,·,·,·,·,·
CC(=O)c1c(C(F)(F)C(F)(F)F)n[nH]c1C,-1,·,·,·,·,·
CCCc1nnc2sc(-c3ccc(CNC(=O)c4ccccc4C)cc3)nn12,-4,·,·,·,·,·
CC(=O)/C(=N/Nc1cccc(Cl)c1)N1CCOCC1,5,12%,18µM*,i,-27%,i
C=CCN1C(=O)/C(=C/c2ccc(OCC(=O)O)cc2)S/C1=N/c1nccs1,-5,3%,22%,i,-10%,i
CC(NC(=O)c1ccc(Cl)cc1)c1nnc(SCC(=O)c2ccccc2)n1C (stereo not given),2,·,·,·,·,·
O=C(CSc1ccc(-c2cccs2)nn1)N1CCCCC1,-6,1%,22µM*,i,-22%,·
Cc1ccc(C)c(CSc2nnc(C(N)Cc3ccccc3)o2)c1 (stereo not given),-10,·,·,·,·,·
CCN(CC)c1ccc(/C=C(\C#N)c2ccccn2)cc1,-6,-4%,16µM*,i,-32%,i
CCOC(=O)C1(C)C=C(Nc2ccc(CC)cc2)C(=O)N1c1ccc(CC)cc1 (stereo not given),9,·,·,·,·,·
COc1ccc(-c2cccc(NC(=O)COc3ccc(Cl)cc3)c2)nn1,-7,-11%,11µM*,i,-15%,i
